# Measurements: the supplement of paper PMC8728848
# About 410 targets per protein were measured; listed, in parts, are those with the strongest signals and a random draw of the rest.
# B1: Galatrox (Botrops atrox), P0DM53 (protein)
# chain: NNCPQDWLPMNGLCYKIFDELKAWKDAEMFCRKYKPGCHLASIILYGESPEWAEGHSEVWLGLWDKKKDFSWEWTDR
# Experiments:
# Experiment in all cases: glycan array binding signal (z-score within array); higher = stronger binding
# Settings in all cases: glycan notation: IUPAC condensed, linker removed
# [1] = target: Fuc(a1-2)Gal(b1-3)GlcNAc(b1-3)[Fuc(a1-3)[Gal(b1-4)]GlcNAc(b1-6)]Gal(b1-4)Glc
# Outline: (§1)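 The binding signal is a Z-score computed within each array. Data were drawn from 3228 arrays in the Consortium for Functional Glycomics database, restricted to those with a known protein sequence. Scores were averaged over arrays of the same protein sequence at different concentrations or buffers, and over linkers, and negative values can be taken as non-binding.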
# [2] = target: Fuc(a1-2)Gal(b1-4)GlcNAc(b1-3)GalNAc
# Outline: as §1
# [3] = target: Fuc(a1-2)Gal(b1-4)[Fuc(a1-3)]GlcNAc
# Outline: as §1
# [4] = target: Fuc(a1-2)Gal(b1-4)[Fuc(a1-3)]GlcNAc(b1-2)Man(a1-3)[Fuc(a1-2)Gal(b1-4)[Fuc(a1-3)]GlcNAc(b1-2)Man(a1-6)]Man(b1-4)GlcNAc(b1-4)GlcNAc
# Outline: as §1
# [5] = target: Fuc(a1-2)[GalNAc(a1-3)]Gal
# Outline: as §1
# Gal(a1-3)Gal(b1-4)GlcNAc = target: Gal(a1-3)Gal(b1-4)GlcNAc
# Outline: as §1
# Gal(a1-6)Glc = target: Gal(a1-6)Glc
# Outline: as §1
# Gal(b1-3)Gal(b1-4)GlcNAc = target: Gal(b1-3)Gal(b1-4)GlcNAc
# Outline: as §1
# [6] = target: Gal(b1-3)GlcNAc(b1-3)Gal(b1-4)Glc
# Outline: as §1
# [7] = target: Gal(b1-3)[Fuc(a1-4)]GlcNAc(b1-2)Man(a1-3)[Gal(b1-3)[Fuc(a1-4)]GlcNAc(b1-2)Man(a1-6)]Man(b1-4)GlcNAc(b1-4)[Fuc(a1-6)]GlcNAc
# Outline: as §1
# [8] = target: Gal(b1-3)[GlcNAc(b1-6)]GalNAc
# Outline: as §1
# [9] = target: Gal(b1-4)GlcNAc(a1-6)Gal(b1-4)GlcNAc
# Outline: as §1
# [10] = target: Gal(b1-4)GlcNAc(b1-2)Man(a1-3)[Gal(b1-4)GlcNAc(b1-2)Man(a1-6)]Man(b1-4)GlcNAc(b1-4)GlcNAc
# Outline: as §1
# [11] = target: Gal(b1-4)GlcNAc(b1-2)Man(a1-3)[Man(a1-6)]Man(b1-4)GlcNAc(b1-4)GlcNAc
# Outline: as §1
# [12] = target: Gal(b1-4)GlcNAc(b1-2)Man(a1-6)[Man(a1-3)]Man(b1-4)GlcNAc(b1-4)GlcNAc
# Outline: as §1
# [13] = target: Gal(b1-4)GlcNAc(b1-2)[Gal(b1-4)GlcNAc(b1-4)]Man(a1-3)[Gal(b1-4)GlcNAc(b1-2)Man(a1-6)]Man(b1-4)GlcNAc(b1-4)GlcNAc
# Outline: as §1
# [14] = target: Gal(b1-4)GlcNAc(b1-3)Gal(b1-4)GlcNAc
# Outline: as §1
# [15] = target: Gal(b1-4)GlcNAc(b1-3)Gal(b1-4)GlcNAc(b1-3)Gal(b1-4)GlcNAc
# Outline: as §1
# [16] = target: Gal(b1-4)GlcNAc(b1-3)Gal(b1-4)[Fuc(a1-3)]GlcNAc(b1-3)Gal(b1-4)[Fuc(a1-3)]GlcNAc
# Outline: as §1
# [17] = target: Gal(b1-4)GlcNAc(b1-3)[Gal(b1-4)GlcNAc(b1-6)]Gal(b1-4)GlcNAc
# Outline: as §1
# [18] = target: Gal(b1-4)GlcNAc(b1-6)GalNAc
# Outline: as §1
# Gal3S(b1-3)GlcNAc = target: Gal3S(b1-3)GlcNAc
# Outline: as §1
# Kdn(a2-6)Gal(b1-4)GlcNAc = target: Kdn(a2-6)Gal(b1-4)GlcNAc
# Outline: as §1
# [19] = target: Man(a1-2)Man(a1-3)[Man(a1-2)Man(a1-6)]Man
# Outline: as §1
# [20] = target: Man(a1-2)Man(a1-3)[Man(a1-2)Man(a1-6)]Man(a1-6)[Man(a1-2)Man(a1-2)Man(a1-3)]Man
# Outline: as §1
# [21] = target: Neu5Ac(a2-3)Gal(b1-3)GlcNAc6S
# Outline: as §1
# [22] = target: Neu5Ac(a2-3)Gal(b1-4)[Fuc(a1-3)]GlcNAc(b1-3)Gal(b1-4)GlcNAc
# Outline: as §1
# [23] = target: Neu5Ac(a2-3)Gal(b1-4)[Fuc(a1-3)]GlcNAc6S
# Outline: as §1
# Neu5Ac(a2-3)GalNAc = target: Neu5Ac(a2-3)GalNAc
# Outline: as §1
# [24] = target: Neu5Gc(a2-3)Gal(b1-3)GlcNAc
# Outline: as §1
binder,measurement,setting,value
B1,glycan array binding signal (z-score),[1],-0.364
same,glycan array binding signal (z-score),[2],-0.36
same,glycan array binding signal (z-score),[3],-0.364
same,glycan array binding signal (z-score),[4],0.123
same,glycan array binding signal (z-score),[5],-0.357
same,glycan array binding signal (z-score),Gal(a1-3)Gal(b1-4)GlcNAc,-0.137
same,glycan array binding signal (z-score),Gal(a1-6)Glc,-0.37
same,glycan array binding signal (z-score),Gal(b1-3)Gal(b1-4)GlcNAc,3.61
same,glycan array binding signal (z-score),[6],0.413
same,glycan array binding signal (z-score),[7],-0.333
same,glycan array binding signal (z-score),[8],-0.192
same,glycan array binding signal (z-score),[9],3.28
same,glycan array binding signal (z-score),[10],1.27
same,glycan array binding signal (z-score),[11],0.001
same,glycan array binding signal (z-score),[12],1.15
same,glycan array binding signal (z-score),[13],3.31
same,glycan array binding signal (z-score),[14],3.16
same,glycan array binding signal (z-score),[15],3.28
same,glycan array binding signal (z-score),[16],3.31
same,glycan array binding signal (z-score),[17],4.18
same,glycan array binding signal (z-score),[18],2.44
same,glycan array binding signal (z-score),Gal3S(b1-3)GlcNAc,-0.363
same,glycan array binding signal (z-score),Kdn(a2-6)Gal(b1-4)GlcNAc,0.063
same,glycan array binding signal (z-score),[19],-0.378
same,glycan array binding signal (z-score),[20],-0.369
same,glycan array binding signal (z-score),[21],-0.36
same,glycan array binding signal (z-score),[22],2.3
same,glycan array binding signal (z-score),[23],-0.373
same,glycan array binding signal (z-score),Neu5Ac(a2-3)GalNAc,-0.364
same,glycan array binding signal (z-score),[24],-0.368
